Assay outcomes as filed in PubChem BioAssay.
VDR inh = Inhibitors of the vitamin D receptor (VDR): qHTS; Vitamin D3 receptor (Homo sapiens), P11473; VDR-SRC2-3 peptide fluorescence polarization, 2 h; Potency, µM, for inactives: max response, negative = inhibition, usual class: inhibitors; actives 0.93% (n = 400,000); further: on the % scale 0 is the no-effect control and ±100 the full control effect
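Reagent solutions, kept cold and dark, are dispensed first; compounds are then pinned in at 23 nl, plates briefly spun, and incubated 2 h at ambient temperature. Inhibition of VDR–SRC2-3 peptide binding is read by fluorescence polarization.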
Glioma ERSR ind = qHTS for Inducers of the Endoplasmic Reticulum Stress Response (ERSR) in Human Glioma: qHTS; U87-MG GRP78 promoter luciferase reporter, 16 h; Potency, µM, for the others: top-dose activation, most hits filed as activators; actives 0.02% (n = 420,000); further: series mostly up to about 76 µM; % of control where 0% means no effect; nearly all actives have a fitted effect of over 35% in size
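Stably transfected U87-MG human glioma cells carrying a GRP78-based luminescent sensor were seeded at 1000 cells/well, pin-dosed with compounds and incubated 16 h. Luciferase reagent was then added, and end-point luminescence was read after 10 min at room temperature.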
Sfp inh = qHTS Assay for Inhibitors of Bacillus subtilis Sfp phosphopantetheinyl transferase (PPTase). 4'-phosphopantetheinyl transferase ffp (Bacillus subtilis), Q9F4F7. Biochemical Sfp PPTase activity, qHTS. Potency, µM, for inactives: largest response in the series, negative = inhibition, usual class: inhibitors. actives 3.5% (n = 310,000);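 further: the enzyme is Sfp with the accession as filed and its product quenches rhodamine fluorescence; 0% = enzyme reaction without inhibitor and -100% = no enzyme wells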
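Fluorescence-quenching assay: 15 nM Sfp-PPTase preincubated 15 min at room temperature with compound, then 5 uM rhodamine-CoA and 12.5 uM BHQ-2-labelled YbbR peptide added. Fluorescence (ex 525/em 598 nm) read at start and after 30 min; difference gives rate.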
G9a block = qHTS Assay for Inhibitors of Histone Lysine Methyltransferase G9a. AID 504332, 2011. G9a H3K9 monomethylation, AlphaScreen, 2 h. Potency, µM (doses to about 102 µM), for the others: at the top dose activity, negative = inhibition, actives largely listed as inhibitors. actives 8.8% (n = 350,000); further: on the % scale 0 is the no-effect control and ±100 the full control effect; nearly all actives have a fitted effect of over 75% in size
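Chemiluminescent proximity detection of H3K9 monomethylation, read after 10 min bead incubation in the dark. Reaction: 20 nM G9a, 500 nM biotin-H3K9 peptide, 20 uM SAM cofactor, 2 h, room temperature, following 15 min enzyme-compound preincubation.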
12-LOX inh = Primary qHTS assay for inhibitors of human arachidonate 12S-lipoxygenase (ALOX12): Round 2; Polyunsaturated fatty acid lipoxygenase ALOX12 (Homo sapiens), P18054; purified 12hLO, xylenol orange hydroperoxide absorbance; Potency, µM (highest dose often 108 µM), without a hit: at the highest dose activity change, negative = inhibition, hits mostly inhibitors; actives 1.1% (n = 580,000); AID 1671190, 2021; further: on the % scale 0 is the no-effect control and ±100 the full control effect
Target sequence (P18054 whole entry, looked up): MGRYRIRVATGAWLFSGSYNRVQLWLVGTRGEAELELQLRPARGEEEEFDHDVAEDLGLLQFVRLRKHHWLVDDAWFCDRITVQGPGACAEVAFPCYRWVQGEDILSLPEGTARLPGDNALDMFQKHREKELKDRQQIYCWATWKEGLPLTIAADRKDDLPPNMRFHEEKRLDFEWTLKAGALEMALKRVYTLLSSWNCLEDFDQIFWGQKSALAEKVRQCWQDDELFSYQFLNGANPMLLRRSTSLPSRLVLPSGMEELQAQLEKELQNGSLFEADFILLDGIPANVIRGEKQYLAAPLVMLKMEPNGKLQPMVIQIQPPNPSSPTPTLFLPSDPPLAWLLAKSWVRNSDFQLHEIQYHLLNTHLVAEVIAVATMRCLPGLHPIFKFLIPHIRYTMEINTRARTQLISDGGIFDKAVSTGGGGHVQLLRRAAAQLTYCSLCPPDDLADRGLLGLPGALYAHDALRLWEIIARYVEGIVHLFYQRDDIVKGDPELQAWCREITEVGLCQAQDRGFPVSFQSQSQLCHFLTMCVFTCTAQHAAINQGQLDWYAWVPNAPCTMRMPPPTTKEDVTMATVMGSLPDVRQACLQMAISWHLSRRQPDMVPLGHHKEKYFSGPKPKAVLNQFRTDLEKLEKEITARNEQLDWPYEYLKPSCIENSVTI
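Purified human 12hLO at 150 nM in 25 mM Hepes, 0.01% Triton X-100, pH 7.0, preincubated 15 min at room temperature with compound. Reaction started with 40 uM arachidonic acid, 30 min at room temperature. Hydroperoxide measured by Fe-xylenol orange, 573/405 nm absorbance ratio.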
Numbers without * were called inactive; ? = inconclusive; . = no result shown; [ ] = another dose, or the depositor's remark. This is one part of a sample in which hits are shown more often than they occur. The call rests on the fitted dose curve; in most records, active means well fitted curve in the direction sought with a large enough effect; inconclusive means small, poorly fitted or top-dose-only effect, or another doubt; inactive means no such curve, though single readings can be large; an effect the other way counts as inactive or inconclusive. Potency means the concentration at half of the fitted maximal effect.

SMILES	VDR inh	Glioma ERSR ind	Sfp inh	G9a block	12-LOX inh
CCCOc1cccc(C(=O)NC(=S)Nc2ccc(N3CCN(C)CC3)cc2)c1	-8.6%	-6.2%	3.2%	-15.7%[59 µM]	?
COC(=O)[C@H](Cc1ccc(OC)cc1)NC(=O)[C@H]1CN(C(C)=O)CCN1C(=O)C1CCCCC1	.	.	.	.	-2.2%
CN1CCN(c2ccccc2/C=C2/C(=O)Nc3ccccc32)CC1	-4.2%	-1.3%	-3.0%	50.1µM*	.
Cc1ccc(Cn2c(CN3CCN(C(=O)c4ccco4)CC3)nc3c2c(=O)n(C)c(=O)n3C)cc1	-0.6%	-6.9%	-0.2%	50.1µM*	-5.0%
CN(C(=O)COC(=O)C1CCN(S(=O)(=O)c2c(Cl)cccc2Cl)CC1)c1ccccc1	5.3%	-2.1%	.	-50.0%	-17.1%
Nc1c(C(=O)O)sc2nc(-c3ccc(F)cc3)cc(-c3ccccc3)c12	-29.4%	-0.4%	50.1µM*	?	-26.0%
O=C(Cn1cc(Br)c(=O)[nH]c1=O)N1CCC(C(=O)N2CCCCC2)CC1	.	.	.	.	14.1%
COC(=O)c1nc(NC2=NCCCCC2)n[nH]1	-4.7%	-2.8%	-16.4%	?	0.0%
CCCCCCNC(=O)N[C@H](C(=O)NCCC[C@H]1CN2C(=NC[C@H]2C)N1CCC(c1ccccc1)c1ccccc1)C(C)O (some centres not stated)	.	.	2.24µM*	?	.
CCOc1cc(/C=C2\N=C(SC(C)C(N)=O)N(c3ccc(OC(F)F)cc3)C2=O)ccc1O (configuration not stated)	-14.0%	-7.2%	44.7µM*	?	354.4%
COc1cc(CC(CC(=O)O)CC(C)OCc2ccccc2)cc(OC)c1 (configuration not stated)	4.1%	-2.3%	6.1%	1.41µM*	-2.3%
Cc1c(-c2ccccc2)oc2c(C(=O)NC(C)C3CC3)cccc2c1=O (configuration not stated)	.	.	.	.	0.6%
O=S(=O)(c1cccc(C(F)(F)F)c1)N1CCN(C(=S)NCc2ccco2)CC1	4.8%	-0.9%	70.8µM*	?	-6.7%
COc1ccc(NC(=O)c2c(NC(=O)COc3ccccc3)sc3c2CCC(C)C3)cc1 (configuration not stated)	-27.9%	3.2%	.	-44.9%[59 µM]	-0.9%
S=C(NC1CCCCC1)N1CCn2cccc2C1c1cccnc1 (configuration not stated)	-26.8%	3.5%	2.1%	70.8µM*	7.9%
NCc1cccc(NC(=O)c2ccncc2)c1	.	.	.	.	15.1%
CCCCOc1ccc(C(=O)Nc2cccc3ccc(C)nc23)cc1	.	.	.	.	-3.3%
COc1ccc(-c2nc3c(n2O)CCc2c-3no[n+]2[O-])cc1	-19.4%	2.4%	13.6%	50.1µM*	1.7%
CCOC(=O)c1cc(-c2ccc(S(=O)(=O)Nc3ccccc3CC)s2)on1	.	.	.	.	45.2%
O=S(=O)(N/N=C/c1ccc2c(c1)OCCO2)c1ccc(Cl)cc1	11.3%	-1.9%	19.0%	-48.9%	?
Cc1ccc(SC2=C(N(C)C)C(=O)c3ccccc3C2=O)cc1	?	9.6%	.	.	10µM*
NS(=O)(=O)c1ccc(NC(=S)NCc2ccco2)cc1	?	-2.0%	20µM*	3.16µM*	?
O=C(c1ccccc1Br)N1CCc2c([nH]c3ccccc23)C1	26.6%	-4.5%	6.0%	9.2%[2.33 µM]	?
CCC(C)Nc1nc(N)c([N+](=O)[O-])c(Nc2cc(OC)ccc2OC)n1 (configuration not stated)	-4.3%	-5.6%	-11.8%	?	0.0%
O=C(Nc1nc(=O)n(C(=O)C2CC2)s1)c1ccccc1	50.1µM*	2.6%	-5.5%	-45.2%[12.7 µM]	-8.6%[57.4 µM]
CCOC(=O)c1c(NC(=O)OC)sc2c1CCC2	-10.8%	-3.3%	31.6µM*	-8.8%[59 µM]	-22.4%
N=C1c2ccccc2CN1NC(=O)COc1ccc(Cl)cc1	?	-5.0%	0.1%	35.5µM*	0.0%
C=CCN(Cc1cccs1)C(=O)C1CCC1	.	.	.	.	11.6%
